Screens from PubChem BioAssay.
HEK cytotox: HEK 293 cell cytotoxicity; HEK 293 viability, ATP luminescence (CellTiter-Glo), 48-72 h; Potency, µM (series often up to 115 µM), for the others: at the highest dose activity change, negative = cytotoxicity, hits mostly inhibitors; 94,000 tested, 6.6% active; note: nearly all actives have a fitted effect of over 60% in size
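Viability of HEK 293 cells, plated at 250 cells/well, was judged by cellular ATP after compound treatment for 48 or 72 hr. Luminescence was imaged 10 min after CellTiter-Glo addition at room temperature.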
FLuc inh: inhibitors of firefly (Photinus pyralis) luciferase. P08659. 76,000 tested, 2.5% active. purified P. pyralis luciferase, luminescence, biochemical. Potency, µM (series often up to 115 µM), hits mostly inhibitors; note: nearly all actives have a fitted effect of over 65% in size
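Cell-free enzyme assay, 10nM P. pyralis luciferase, luciferin and ATP each at 10uM. Inhibition profiled over a 6-point titration, read as luminescence.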
GPT2 inh: blocks human glutamate pyruvate transaminase 2 | Q8TD30 | Recombinant GPT2, coupled pyruvate oxidase/HRP Amplex Red fluorescence | Potency, µM (highest dose often 57.7 µM), without a hit: top-dose activity change, negative = inhibition, actives largely listed as inhibitors | 100,000 tested, 0.25% active | AID 1671188; note: nearly all actives have a fitted effect of over 60% in size
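Fluorescence of coupled pyruvate oxidase/HRP/Amplex Red system (50uM Amplex, 30 min, dark) reports pyruvate formed by GPT2. Enzyme reaction: 10ng/uL GPT2, 2mM L-alanine, 250uM a-KG, 30 min room temperature, pH 7.5; 50uM AOA control.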
3T3 cytotox: kills NIH 3T3 cells | AID 1345082 | Potency, µM (doses to about 96.7 µM), without a hit: at the top dose activity change, negative = cytotoxicity, actives largely listed as inhibitors | NIH 3T3 viability, CellTiter-Glo ATP luminescence, 48-72 h | 94,000 tested, 4.3% active; note: nearly all actives have a fitted effect of over 55% in size
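Viability of NIH 3T3 cells after 48 or 72 hr compound treatment at 37 °C was assessed by CellTiter-Glo, with luminescence imaged following a 10 min room-temperature step.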
hNpr1 antagonist: antagonists of human natriuretic peptide receptor Npr1; Potency, µM (doses to about 46.3 µM), for inactives: top-dose activity change, negative = inhibition, hits mostly inhibitors; P16066; 76,000 tested, 1.6% active; HEK293 hNpr1 GloSensor cGMP, ANP-stimulated luminescence; AID 1347048; calls by dose curve; note: nearly all actives have a fitted effect of over 60% in size
Target sequence (P16066 whole entry, looked up): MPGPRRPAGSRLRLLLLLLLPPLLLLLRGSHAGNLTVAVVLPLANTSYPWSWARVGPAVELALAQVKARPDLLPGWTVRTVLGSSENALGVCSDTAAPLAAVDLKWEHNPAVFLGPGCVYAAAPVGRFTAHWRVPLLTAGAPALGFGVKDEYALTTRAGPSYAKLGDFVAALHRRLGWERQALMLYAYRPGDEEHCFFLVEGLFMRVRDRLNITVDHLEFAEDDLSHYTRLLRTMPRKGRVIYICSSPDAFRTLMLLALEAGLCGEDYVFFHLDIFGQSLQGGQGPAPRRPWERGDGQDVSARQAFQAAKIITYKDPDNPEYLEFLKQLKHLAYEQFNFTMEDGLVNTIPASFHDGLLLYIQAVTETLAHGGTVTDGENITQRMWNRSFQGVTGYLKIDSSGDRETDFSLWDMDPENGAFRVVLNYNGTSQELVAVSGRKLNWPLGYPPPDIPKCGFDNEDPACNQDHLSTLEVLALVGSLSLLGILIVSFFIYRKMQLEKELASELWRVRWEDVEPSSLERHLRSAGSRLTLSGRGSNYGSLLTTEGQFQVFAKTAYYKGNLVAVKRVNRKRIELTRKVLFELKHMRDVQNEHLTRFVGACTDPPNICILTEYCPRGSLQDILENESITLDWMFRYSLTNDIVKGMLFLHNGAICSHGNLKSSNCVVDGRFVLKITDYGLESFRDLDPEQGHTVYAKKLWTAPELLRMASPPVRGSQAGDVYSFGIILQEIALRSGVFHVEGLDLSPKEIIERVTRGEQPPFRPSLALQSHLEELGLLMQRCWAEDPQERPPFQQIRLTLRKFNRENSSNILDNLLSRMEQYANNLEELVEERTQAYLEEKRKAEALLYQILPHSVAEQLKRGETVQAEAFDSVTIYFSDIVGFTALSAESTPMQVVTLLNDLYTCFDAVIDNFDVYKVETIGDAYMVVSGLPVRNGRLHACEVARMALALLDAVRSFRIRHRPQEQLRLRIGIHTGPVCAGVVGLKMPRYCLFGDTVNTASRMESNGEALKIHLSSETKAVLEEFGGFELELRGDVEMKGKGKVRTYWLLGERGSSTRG
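HEK293 cells stably expressing human Npr1 and cGMP GloSensor pGS-40F, loaded 2 h with 2% GloSensor reagent, given compound 30 min at room temperature. Luminescence read before and 20 min after 0.1 nM hNppA.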
Active calls of the source: *; i = inactive; ? = inconclusive; · = no result given; ! = not confirmed by another sample; [ ] = another dose, or the depositor's remark. Shown are actives, neighbours in structure and some others; about 10% of the full set was active somewhere. Unless noted, calls come from the whole dose curve; as a rule, active = well fitted curve in the direction sought with a large enough effect; inconclusive = small, poorly fitted or top-dose-only effect, or another doubt; inactive = no such curve, though single readings can be large; an effect the other way counts as inactive or inconclusive. % is set by controls: 0 for no effect and ±100 for the full control effect; potency is the fitted concentration of half-maximal effect.

SMILES | HEK cytotox | FLuc inh | GPT2 inh | 3T3 cytotox | hNpr1 antagonist
O=C(NC1CCCCCC1)C1CCN(c2ccnc3ccnn23)CC1 | ? | · | -0.6%[88.5 µM] | -49.9%[138 µM] | ·
O=C(NC1CCCN(c2cc(-c3ccc(F)cc3)[nH]n2)C1)c1ccccc1Cl (stereo unspecified) | ? | i | -5.2% | -22.4% | -15.4%
O=C(Nc1ccc(-c2cccc(F)c2)cc1)C1CCCN1Cc1ccc(CO)o1 (stereo unspecified) | 35.5µM* | ? | i | ? | -19.4%
CSc1cccc(NC(=O)Cn2c(-c3ccc(Cl)cc3)nc(C)c(CCO)c2=O)c1 | 31.6µM* | i | i | -12.7% | -6.9%
O=C(NC1CCCC1)C1CCCN(c2nccc(Nc3ccccc3F)n2)C1 (stereo unspecified) | ? | · | i | 39.8µM* | ·
Cc1ccncc1-c1c(C)nn2c1N(Cc1cccc(O)c1)CCC2 | ? | i | -13.6%[88.5 µM] | ? | -28.1%[70.6 µM]
Cc1c(-c2ccccc2F)[nH]c2ccc(CNC(=O)CCN3CCCO3)cc12 | ? | 15.8µM* | -20.8% | ? | -15.3%
COc1cccc(N2C(=O)NC(=NC3CCCCC3)C23CCN(C(=O)c2ccccc2)CC3)c1 | -3.6% | · | -25.3% | 31.6µM* | ·
CCn1ccc(C(=O)N2c3ccccc3CC2c2nc(C(C)C)no2)n1 (stereo unspecified) | ? | 39.8µM* | -9.5% | -15.9% | -11.5%
COc1ccc(Nc2ccnc(N3CCCC(C(=O)NCC(F)(F)F)C3)n2)cc1 (stereo unspecified) | ? | · | -12.8% | ? | ·
COc1ccc2[nH]c3c(c2c1)CCNC31CCN(C(=O)c2ccc(C)s2)CC1 | 11.2µM* | i | i | ? | 2.5%
CC(=O)N1CCc2nn(CC(=O)Nc3cccc(Cl)c3C)c(=O)cc2C1 | 10.7% | i | i | i | 0.4%
CCN1c2cc(C(=O)Nc3ccc(OC)c(Cl)c3)ccc2C(=O)N2CCCCC21 (stereo unspecified) | 35.5µM* | i | i | 22.4µM* | -25.7%
C=CCn1cc2c3c(cccc31)[C@H](CC(C)C)N[C@H](C(=O)NCCN1CCOCC1)C2 | 89.1µM* | i | i | ? | -1.0%[70.6 µM]
Cc1nn2c(c1-c1ccccc1C(C)C)N(C(=O)CCc1cccnc1)CCC2 | -23.9%[172 µM] | i | 1.1%[88.5 µM] | ? | -25.3%[70.6 µM]
CN1CCN(C(=O)c2cc(-c3cccc(C(F)(F)F)c3)nc3c2cnn3C)CC1 | ? | · | i | 31.6µM* | ·
Nc1cc(-c2ccncc2)c[nH]c1=O | · | · | 10µM* | · | ·
O=C(NCC1CCCCC1)C1CCCN(c2ccnc3ccnn23)C1 (stereo unspecified) | ? | · | i | ? | ·
CC(C)C[C@@H]1N[C@H](C(=O)NCc2ccc(C(F)(F)F)cc2)Cc2c[nH]c3cccc1c23 | 31.6µM* | i | -9.1%[88.5 µM] | 28.2µM* | -7.0%[70.6 µM]
COc1cccc(C(=O)NC2CCN(c3ccc4nnc(-c5ccccc5)n4n3)C2)c1 (stereo unspecified) | -7.6% | · | · | -14.5% | ·
Cc1nn(-c2ccc(C(C)(C)C)cc2)c(C)c1[C@@H]1C=C[C@@H](NC(=O)CCC(=O)O)C1 | ? | 20µM* | i | -21.9%[174 µM] | 0.7%[70.6 µM]
CCC(=O)N[C@H]1CC[C@H](C(=O)N(C)c2ccc(-c3nc4ccccc4o3)cc2)C1 | · | · | i | · | ·
CN1CCC2(C1)CN(Cc1ccccc1)c1ccc(C(=O)NCc3cccs3)cc12 (stereo unspecified) | 44.7µM* | i | -27.8%[88.5 µM] | 28.2µM* | 0.0%[70.6 µM]
Cc1ccc(C2=NC3(CCN(C(=O)c4ccco4)CC3)ON2)cc1 | -24.3% | 28.2µM* | -9.6% | -16.0% | -12.9%
O=C(c1ccccc1)N1CCC2(C1)C(=NC1CCCCC1)NC(=O)N2c1cc(F)cc(F)c1 (stereo unspecified) | -2.1% | · | i | -20.3% | ·
SMILES | HEK cytotox | FLuc inh | GPT2 inh | 3T3 cytotox | hNpr1 antagonist
CCOc1nccn2c(-c3ccc(CN4CCN(C(C)=O)CC4)cc3)cnc12 | -25.4%[172 µM] | ? | i | ? | -0.5%[70.6 µM]
O=C(CC1CCCCN(Cc2ccccc2)C1=O)Nc1ccccc1F (stereo unspecified) | ? | · | -0.6% | ? | ·
O=C(NC1CCCCC1)N1c2ccccc2CC1c1noc(C2CCOCC2)n1 (stereo unspecified) | -21.1% | i | -24.2% | -14.3% | 2.4%
COc1cccc(CN2CCc3c(cc(C(=O)N4CCOCC4)n3C)C2)c1 | -9.4% | i | i | -8.0% | 0.3%
C=CCn1cc2c3c(cccc31)[C@H](CC(C)C)N[C@H](C(=O)N1CCN(C)CC1)C2 | 79.4µM* | i | i | 63.1µM* | -5.3%[70.6 µM]
COc1ccc(-c2cn3c(n2)CO[C@@H](CNCc2ccc(OC(F)(F)F)cc2)C3)cc1 | 44.7µM* | ? | 1.8%[88.5 µM] | ? | ?
CC(C)(C)c1ccc(C(=O)Nc2nc3c(s2)C[C@@H]2[C@](C)(CO)[C@H](O)CC[C@@]2(C)[C@@H]3CC(=O)N2CCOCC2)cc1 | ? | i | i | 35.5µM* | -3.3%
CC(C)NS(=O)(=O)c1ccc2c(c1)nc(-c1cc(C(C)(C)C)[nH]n1)n2C(C)C | 44.7µM* | i | i | ? | -1.3%
O=C(C1CCCN1C(=O)c1ccccc1Cl)N1CCC(c2ccccc2)CC1 (stereo unspecified) | ? | · | i | ? | ·
N#Cc1cccc(C(=O)NC2CCN(c3cc(-c4ccc(F)cc4)[nH]n3)C2)c1 (stereo unspecified) | 44.7µM* | i | ? | ? | -11.3%
COc1ccc(CN2CCCC3(C2)C(=NC2CCCCC2)NC(=O)N3c2cccc(OC)c2)cc1 (stereo unspecified) | ? | · | -5.8% | ? | ·
Cc1ccc(C(=O)NC2CCN(c3ccc4nnc(C5CC5)n4n3)C2)cc1 (stereo unspecified) | i | · | · | 2.5% | ·
Cc1ccc(C2=NC3(CCN(C(=O)Cc4cccs4)CC3)ON2)cc1 | -12.2% | i | i | -6.7% | -1.5%
Fc1ccc(OCc2nnc([C@H]3CCN(Cc4cccnc4)C3)o2)cc1 | ? | i | -2.8%[88.5 µM] | ? | 0.1%[70.6 µM]
Cc1noc(C)c1CCC(=O)N1CCC2(CC1)CC(CCOCC1CC1)CCO2 (stereo unspecified) | -27.5% | · | i | -31.4% | ·
CCc1nc2c(c(-c3ccc(Cl)cc3)n1)CN(S(=O)(=O)c1ccccc1)CC2 | 4.6% | i | 0.5% | 20µM*! | 2.4%
CC1CCCN(C(=O)CN2CCCc3nc(-c4ccccc4)ncc3C2=O)C1 (stereo unspecified) | 79.4µM* | i | 4.2% | -19.3% | -14.4%
COc1cccc(-c2cc(C3CCN(C(=O)Nc4ccccc4OC)CC3)[nH]n2)c1 | 31.6µM* | i | i | ? | -14.6%
Cc1nc(-c2ccc(F)cc2)n(CC(=O)Nc2cc(C(F)(F)F)ccc2Cl)c(=O)c1CCO | 31.6µM* | i | -25.1% | ? | 4.7%
CC#CCn1cc2c3c(cccc31)[C@H](CC(C)C)N[C@H](C(=O)N1CCN(C(C)=O)CC1)C2 | ? | i | -11.8%[88.5 µM] | ? | 5.3%[70.6 µM]
O=C(CCC[C@@H]1[C@H]2CCCN3CCC[C@@H](CN1C(=O)c1ccsc1)[C@@H]23)NCC1CC1 | 0.3% | i | 2.3% | i | -0.5%
Cc1ccsc1C(=O)Nc1ccc2c(N3CCCCC3)ncnc2c1 | ? | ? | -10.1% | 35.5µM* | -5.9%
